From the supplement of paper PMC6555819 come the findings set out here.

Assay in all cases: PBM binding z-score (relative to random genomic background probes); higher = stronger binding; sequences stand for … in GC…GCGATTGACAGCGTAGAATGAAGG
The subject of experiment [1] is FXR:RXRa (NR concentration 270 nM, RXRa partner concentration 90 nM). Put shortly:
(§1)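 Ligand-free nuclear receptor dimers were bound for 1 h to custom Agilent 4×180K protein-binding microarrays. Detection used antibodies against each partner (one per run). Binding z-scores rest on regression-normalized fluorescence, with random background probes as the reference.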

Experiment [2] has as its system LXRa:RXRa (NR concentration 270 nM, RXRa partner concentration 90 nM). In a few lines:
as §1

Experiment [3] relates to LXRa homodimer (NR concentration 270 nM). Put shortly:
as §1

The subject of experiment [4] is LXRb:RXRa (NR concentration 270 nM, RXRa partner concentration 90 nM). Put shortly:
as §1

Experiment [5] has as its system LXRb homodimer (NR concentration 270 nM). Put shortly:
as §1

The subject of experiment [6] is PPARg:RXRa 270nM:90nM, anti-RXR (NR concentration 270 nM, RXRa partner concentration 90 nM). In a few lines: as §1
The subject of experiment [7] is PPARg:RXRa 30nM:10nM, anti-RXR (NR concentration 30 nM, RXRa partner concentration 10 nM). In a few lines:
as §1

Experiment [8] relates to PPARg:RXRa 90nM:30nM, anti-RXR (NR concentration 90 nM, RXRa partner concentration 30 nM). Put shortly: as §1
Experiment [9] deals with PPARg:RXRa DBDmut IVT, anti-RXR (DBD mutation: RXRa K156A/R161A, NR concentration 270 nM, RXRa partner concentration 90 nM). In a few lines: as §1
Experiment [10] relates to PPARg:RXRa IVT, anti-PPARg (NR concentration 270 nM, RXRa partner concentration 90 nM). Put shortly: as §1
The test system of experiment [11] is PPARg DBDmut:RXRa IVT, anti-PPARg (DBD mutation: PPARg1 K132A/R137A, NR concentration 270 nM, RXRa partner concentration 90 nM). Put shortly: as §1
Experiment [12] deals with PPARg DBDmut IVT, anti-PPARg (DBD mutation: PPARg1 K132A/R137A, NR concentration 270 nM). In a few lines:
as §1

The subject of experiment [13] is PPARg homodimer (NR concentration 180 nM). In a few lines: as §1
Experiment [14] deals with PXR:RXRa (NR concentration 270 nM, RXRa partner concentration 90 nM). In a few lines: as §1
The test system of experiment [15] is PXR homodimer (NR concentration 270 nM). Put shortly: as §1
For experiment [16], the system named is RARa:RXR (NR concentration 270 nM, RXRa partner concentration 90 nM). In a few lines:
as §1

The subject of experiment [17] is RARa homodimer (NR concentration 270 nM). Put shortly: as §1
The subject of experiment [18] is RARb:RXRa (NR concentration 270 nM, RXRa partner concentration 90 nM). In a few lines: as §1
Experiment [19] deals with PPARg:RXRa (NR concentration 180 nM, RXRa partner concentration 90 nM). In a few lines:
as §1

Experiment [20] relates to PPARa:RXRa (NR concentration 270 nM, RXRa partner concentration 90 nM). In a few lines:
as §1

Turning to CGAACTAGTTCAAGGACAGTGAATCTCCGCACGC, the PBM binding z-score was 0.282 in [1]; 0.229 in experiment [2]; -0.253 in [3]; -0.107 in experiment [4]; -0.693 in experiment [5]; 0.0328 in experiment [6]. Besides, the PBM binding z-score in experiment [7] was -0.735; in experiment [8] it was -0.0258; in experiment [9], 0.894; in [10] it was -0.296; in [11], -0.635; in experiment [12] it was -0.503. Moreover, the PBM binding z-score in [13] was 0.151; in [14], 0.352; in experiment [15], 0.308; in experiment [16], 0.402; in [17], -0.835; in [18], 1.53.

For CATCCAAGGTCAAAGGTCAGTGAAGAGATGACGG, the PBM binding z-score in experiment [1] is 8.63; in [2], 7.28; in [3], 5.11; in experiment [4] it was 7.03; in experiment [5] it was 3.15; in [19] it was 11.1. Besides, the PBM binding z-score in experiment [6] was 9.75; in experiment [7], 8.73; in [8], 10.8; in [9], 4.07; in experiment [10] it was 6.54; in experiment [11], 2.71. Also, the PBM binding z-score in experiment [12] turned out to be 3.63; in experiment [13] it was 5.52; in experiment [14] it was 7.36; in experiment [15] it was 2.53; in experiment [17], 3.93.

As to TCGAGTAGGTTACGGGGGCCTTCAGGGATGAAGA, the PBM binding z-score in experiment [1] worked out at 1.17; in [2] it was 1.71; in experiment [3], 0.239; in [4], 4.15; in experiment [20], 2.99; in [19], 2.78. For the same sequence, the PBM binding z-score in [6] came out at 3.68; in experiment [7] it was 1.85; in experiment [8], 2.72; in experiment [9], 4.03; in [10] it was 4.68; in experiment [13], 0.342. The PBM binding z-score in [14] is 1.52; in [15], 0.275; in experiment [16], 1.48; in [17], -0.236; in [18], 1.58.

For GCTGCTAGGTCGACTGATGGTCAGCTAAAGCTCG, the PBM binding z-score in experiment [1] is -0.376; in [2], -0.522; in experiment [3] it was -0.803; in experiment [4], -0.528; in experiment [5], -1.35; in experiment [19] it was -0.467. Also, the PBM binding z-score is -0.365 in experiment [6]; -0.591 in [7]; -0.382 in experiment [8]; 1.27 in experiment [9]; 0.463 in experiment [10]; -1.49 in experiment [11]. The PBM binding z-score is -1.06 in [12]; -0.687 in [13]; -0.436 in experiment [14]; -1.21 in experiment [15]; 0.0289 in [16]; -1.87 in [17]. In experiment [18], the PBM binding z-score is 1.37.

Regarding TCATATAGGTAAAAGGTCAAAGTCGGTGTGGTAA, the PBM binding z-score in experiment [1] is 6.77; in experiment [2] it was 6.41; in experiment [3] it was 4.99; in experiment [4], 5.78; in [5], 2.43; in experiment [6], 10.5. Also, the PBM binding z-score in [7] was 10.9; in experiment [8], 12.4; in experiment [9] it was 5.65; in [10], 6.93; in experiment [11], 2.69; in experiment [12] it was 3. For the same sequence, the PBM binding z-score in experiment [13] was found to be 5.82; in experiment [14], 5.94; in experiment [15], 2.41; in experiment [17], 4.73; in experiment [18], 4.88.

With TCAAGTAGGTTACGGGGGCATTCAGGGATGAAGA, the PBM binding z-score in [1] amounted to 3.28; in experiment [2], 3.4; in experiment [3], 1.53; in experiment [4], 5.4; in experiment [20] it was 4.49; in experiment [19], 7.97. Moreover, the PBM binding z-score in [6] came to 7.05; in experiment [7] it was 6.15; in experiment [8], 6.95; in experiment [9], 6.98; in experiment [10], 7.48; in [13], 3.45. The PBM binding z-score is 3.45 in experiment [14], 2.97 in experiment [15], 3.18 in [16] and 1.26 in [17].

In the case of CCGACTGGGTCAAAGGTTACCATACTCAGTACGA, the PBM binding z-score in experiment [1] is 4.79; in experiment [2], 4.3; in experiment [3], 0.367; in experiment [4], 4.02; in [5] it was -0.508; in [19], 12. In addition, the PBM binding z-score in experiment [6] came out at 10.2; in [7], 9.87; in experiment [8], 11.1; in experiment [9], 6.05; in [10] it was 7.26; in experiment [11], 1.18. For the same sequence, the PBM binding z-score in experiment [12] was 0.000446; in experiment [13], 1.89; in experiment [14], 5.14; in experiment [15], -0.223; in experiment [17], 0.785; in experiment [18], 4.1.

Regarding CAAACTAGGTCACAGGGGTCAAAGTCCGTGCGTA, the PBM binding z-score in experiment [1] stood at 7.54; in experiment [2] it was 6.48; in experiment [3], 5.12; in experiment [4], 6.61; in experiment [5], 1.67; in experiment [6], 8.74. Further, the PBM binding z-score is 7.69 in experiment [7]; 9.17 in [8]; 8.38 in experiment [9]; 9.12 in [10]; 4.98 in experiment [11]; 3.18 in [12]. The PBM binding z-score in experiment [13] turned out to be 3.99; in [14], 6.9; in experiment [15], 8.47; in [16] it was 8.18; in experiment [17] it was 1.96; in experiment [18] it was 5.46.
